Data taken from PubChem BioAssay (Tox21).
Values without a mark were called inactive. Inconclusive results are not listed. A call without a number means that no potency is given here. Activity calls are given as the source filed them. Unless noted, calls follow the shape of the full dose curve.

Experiments:
[1] = Nuclear factor erythroid 2-related factor 2/antioxidant responsive element (Nrf2/ARE) small molecule agonists: qHTS cell viability counter screen in human keratinocytes (AID 1919968; active = well fitted curve in the direction sought with a large enough effect in the repeat runs; an effect the other way counts as inactive or inconclusive; also: nearly all actives have a fitted effect of over 55% in size)
Outline: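 Cytotoxicity was multiplexed with the Nrf2/ARE luciferase assay in the same wells. Stably transfected HaCaT keratinocytes were treated with test compounds for 23 h at 37 C. Cell viability was then measured by CellTiter-Fluor fluorescence.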

[2] = Nuclear factor erythroid 2-related factor 2/antioxidant responsive element (Nrf2/ARE) small molecule agonists: luciferase reporter gene qHTS assay in human keratinocytes (AID 1919969); also: nearly all actives have a fitted effect of over 35% in size; also: potency is read from the fitted curve at half-maximal effect
[3] = biological target: Gonadotropin-releasing hormone receptor (Homo sapiens) (UniProt P30968); assay: Human gonadotropin-releasing hormone receptor (GnRHR) small molecule agonists, calcium flux assay in GnRHR-HEK293 cells (AID 1920063); also: nearly all actives have a fitted effect of over 35% in size
Outline: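 Agonist activity was measured as intracellular calcium flux in HEK293 cells engineered to stably express human GnRHR. After dye loading for 1 hour at 37 C, compounds in DMSO were added and fluorescence was followed for 3 minutes.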

[4] = biological target: KiSS-1 receptor (Homo sapiens) (UniProt Q969F8); assay: Human kisspeptin (KISS1R) small molecule agonists, calcium flux assay in KISS1R-HEK293 cells (AID 1920064; active = well fitted curve in the direction sought with a large enough effect in the repeat runs; an effect the other way counts as inactive or inconclusive)
Outline: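 Agonist activity is monitored as intracellular calcium rise in engineered HEK293 cells carrying human KISS1R. Cells are dye-loaded for 1 h at 37 C before compound addition, and fluorescence is recorded for 3 min.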

[5] = G protein-coupled receptor (GPCR) small molecule agonists, calcium flux assay: HEK293 wild type cell line counter screen (AID 1920065)
Outline: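 Seed cells, incubate 18 h (37 C, 5% CO2); add calcium dye, 1 h at 37 C; pin-transfer compounds, ATP control or DMSO; read fluorescence 480/540 nm each second for 3 min.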

[6] = p53 small molecule agonists, cell-based qHTS assay with human liver microsomes (AID 1963577)
Outline: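 Fluorescence of the beta-lactamase reporter in p53RE-bla cells, detected with LiveBLAzer substrate (2 h, room temperature, dark), served as the read-out after 16 h compound exposure at 37 C with human liver microsomes and NADPH, each 0.5 mg/mL final.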

[7] = p53 small molecule agonists, cell-based qHTS assay with rat liver microsomes (AID 1963578)
Outline: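 Cells carrying a p53 response element–beta-lactamase reporter were plated and rested 5 h, then dosed with compound in DMSO plus rat liver microsomes and NADPH, each at 0.5 mg/mL final. After 16 h at 37 C, LiveBLAzer substrate was added for 2 h.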

[8] = p53 small molecule agonists, cell-based qHTS assay with human liver microsomes: qHTS cell viability counter screen (AID 1963579); also: nearly all actives have a fitted effect of over 45% in size
Outline: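 Cytotoxicity counter screen: p53RE-bla, 4,000 cells/well; 5 h settle, 37 C/5% CO2; cpd + HLM 0.5 mg/mL + NADPH 0.5 mg/mL (final); 16 h, 37 C; CellTiter-Glo, 30 min RT, luminescence.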

[9] = p53 small molecule agonists, cell-based qHTS assay with rat liver microsomes: qHTS cell viability counter screen (AID 1963580); also: nearly all actives have a fitted effect of over 45% in size
Outline: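 After the beta-lactamase ratio was read, CellTiter-Glo was added to the same wells and luminescence measured at 30 min; cells had been treated 16 h at 37 C with compounds, rat liver microsomes and NADPH (0.5 mg/mL final each).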

[10] = p53 small molecule agonists, cell-based qHTS assay: qHTS cell viability counter screen (AID 1963581); also: nearly all actives have a fitted effect of over 45% in size
Outline: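 Viability was counter-screened in parallel with the p53 agonist reporter by measuring intracellular ATP luminescence in the same HCT-116 p53RE-bla wells after 16 h compound treatment at 37 C.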

[11] = p53 small molecule agonists, cell-based qHTS assay (AID 1963582; active = well fitted activation curve with a large enough effect in the signal ratio in the repeat runs, not every such curve was filed as active; the % refers to the signal ratio)
Outline: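 Cells carrying a p53-responsive bla reporter are treated with test compounds for 16 h at 37 C; beta-lactamase activity is then detected with LiveBLAzer B/G FRET substrate after 2 h at room temperature.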

[12] = biological target: 5-hydroxytryptamine receptor 2A (Homo sapiens) (UniProt P28223); assay: 5-hydroxytryptamine receptor 2A (HTR2A) small molecule antagonists, cell-based qHTS assay (AID 1963586); also: nearly all actives have a fitted effect of over 45% in size; also: potency is read from the fitted curve at half-maximal effect
Outline: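 CHO cells stably expressing human HTR2A were plated for 18 h at 37 C, then loaded with calcium dye for 1 h. Compounds were preincubated 5 min at room temperature before DOI (4 nM solution) was added. Kinetic fluorescence was read for 3 min.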

[13] = biological target: Muscarinic acetylcholine receptor M1 (Homo sapiens) (UniProt P11229); assay: Cholinergic receptor muscarinic 1 (CHRM1) small molecule agonists, cell-based qHTS assay (AID 1963589); also: nearly all actives have a fitted effect of over 35% in size
Outline: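 Cells were plated and incubated 18 h at 37 C/5% CO2, loaded with calcium dye for 1 h at 37 C, then treated with compounds in DMSO. Fluorescence was recorded kinetically at 1 sec intervals.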

[14] = cAMP Responsive Elements (CRE) small molecule agonists, cell-based qHTS assay (AID 1963590)
Outline: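 Cells carrying a CRE-driven beta-lactamase reporter (HEK 293T) are seeded, incubated overnight (18 h), and treated with test compounds for 3 h at 37 C; reporter activity is then detected with a FRET substrate after 2 h at room temperature.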

[15] = cAMP Responsive Elements (CRE) small molecule antagonists, cell-based qHTS assay (AID 1963591; active = well fitted inhibition curve with a large enough effect in the signal ratio in the repeat runs, not every such curve was filed as active; the % refers to the signal ratio)
Outline: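 Cells (CRE-bla HEK 293T, DMEM with 10% dialyzed FBS and 25 mM HEPES) are seeded and incubated 18 h. Compounds are added with NKH477 agonist at 0.25 uM final for 3 h, then FRET substrate for 2 h.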

[16] = biological target: Beta-2 adrenergic receptor (Homo sapiens) (UniProt P07550); assay: Adrenergic beta2 receptor (ADRB2) small molecule antagonists, cell-based qHTS assay (AID 1963592); also: series mostly up to about 92 µM; nearly all actives have a fitted effect of over 50% in size
Outline: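 Assay format: CHO-ADRB2 cells, 18-20hr seeding at 37C/5% CO2, then compound plus 1nM isoproterenol agonist mix for 0.5hr RT. Homogeneous time-resolved fluorescence cAMP detection after 1hr, expressed as 665/615 nm ratio.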

[17] = biological target: D(2) dopamine receptor (Homo sapiens) (UniProt P14416); assay: Dopamine D2 receptor (DRD2) small molecule agonists, cell-based qHTS assay (AID 1963594); also: nearly all actives have a fitted effect of over 35% in size
Outline: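 HEK293 cells stably expressing human DRD2, pre-treated with PDE inhibitor Ro20-1724 (0.1 mM final) and compound 10 min at room temperature, then stimulated with NKH477 (200nM […]) for 30 min. cAMP read by HTRF (665/620 nm).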

[18] = biological target: D(2) dopamine receptor (Homo sapiens) (UniProt P14416); assay: Dopamine D2 receptor (DRD2) small molecule antagonists, cell-based qHTS assay (AID 1963595; active = well fitted inhibition curve with a large enough effect in the signal ratio in the repeat runs, with a control signal flat; the % refers to the signal ratio)
Outline: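 HEK293 cells stably expressing DRD2 were preincubated with 0.1 mM Ro20-1724, then with compound for 10 min at room temperature. Cells were stimulated with 200 nM NKH477 plus 12 nM quinpirole for 30 min, and cAMP was read by HTRF.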

[19] = biological target: 5-hydroxytryptamine receptor 2A (Homo sapiens) (UniProt P28223); assay: 5-hydroxytryptamine receptor 2A (HTR2A) small molecule agonists, cell-based qHTS assay (AID 1963587); also: nearly all actives have a fitted effect of over 30% in size
Outline: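 CHO cells stably expressing human HTR2A, plated 18 h, loaded with calcium dye 1 h at 37 C. Agonist mode: compounds added and intracellular calcium fluorescence recorded kinetically for 2 min at 1 sec intervals.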

[20] = biological target: Muscarinic acetylcholine receptor M1 (Homo sapiens) (UniProt P11229); assay: Cholinergic receptor muscarinic 1 (CHRM1) small molecule antagonists, cell-based qHTS assay (AID 1963588); also: nearly all actives have a fitted effect of over 40% in size
Outline: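 Compounds were tested at 15 concentrations in three independent runs. Dye-loaded CHRM1-CHO cells were exposed 5 min at room temperature before stimulation by acetylcholine added at 50nM. Intracellular calcium was read kinetically on FDSS for 3 min.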

Gonadotropin-releasing hormone receptor (Homo sapiens), sequence (P30968 whole entry, looked up): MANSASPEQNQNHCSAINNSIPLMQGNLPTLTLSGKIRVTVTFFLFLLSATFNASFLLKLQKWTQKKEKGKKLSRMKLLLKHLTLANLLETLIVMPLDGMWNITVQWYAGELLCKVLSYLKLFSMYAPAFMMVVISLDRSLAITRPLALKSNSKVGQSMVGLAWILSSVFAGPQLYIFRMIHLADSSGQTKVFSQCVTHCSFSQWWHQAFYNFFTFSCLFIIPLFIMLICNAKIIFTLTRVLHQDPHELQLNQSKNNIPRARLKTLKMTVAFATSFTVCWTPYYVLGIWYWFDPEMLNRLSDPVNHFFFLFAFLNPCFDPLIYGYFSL
KiSS-1 receptor (Homo sapiens), sequence (Q969F8 whole entry, looked up): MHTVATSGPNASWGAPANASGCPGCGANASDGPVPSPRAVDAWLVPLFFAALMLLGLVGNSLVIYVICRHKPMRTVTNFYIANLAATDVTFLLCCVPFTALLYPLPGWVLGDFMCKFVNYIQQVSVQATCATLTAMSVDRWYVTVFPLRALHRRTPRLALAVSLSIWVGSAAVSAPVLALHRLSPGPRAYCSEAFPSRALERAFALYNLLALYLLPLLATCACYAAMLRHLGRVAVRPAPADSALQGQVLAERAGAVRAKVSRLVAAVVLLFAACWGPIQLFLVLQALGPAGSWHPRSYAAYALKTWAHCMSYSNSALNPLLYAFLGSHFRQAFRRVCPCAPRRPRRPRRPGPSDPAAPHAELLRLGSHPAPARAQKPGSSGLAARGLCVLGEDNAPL
5-hydroxytryptamine receptor 2A (Homo sapiens), sequence (P28223 whole entry, looked up): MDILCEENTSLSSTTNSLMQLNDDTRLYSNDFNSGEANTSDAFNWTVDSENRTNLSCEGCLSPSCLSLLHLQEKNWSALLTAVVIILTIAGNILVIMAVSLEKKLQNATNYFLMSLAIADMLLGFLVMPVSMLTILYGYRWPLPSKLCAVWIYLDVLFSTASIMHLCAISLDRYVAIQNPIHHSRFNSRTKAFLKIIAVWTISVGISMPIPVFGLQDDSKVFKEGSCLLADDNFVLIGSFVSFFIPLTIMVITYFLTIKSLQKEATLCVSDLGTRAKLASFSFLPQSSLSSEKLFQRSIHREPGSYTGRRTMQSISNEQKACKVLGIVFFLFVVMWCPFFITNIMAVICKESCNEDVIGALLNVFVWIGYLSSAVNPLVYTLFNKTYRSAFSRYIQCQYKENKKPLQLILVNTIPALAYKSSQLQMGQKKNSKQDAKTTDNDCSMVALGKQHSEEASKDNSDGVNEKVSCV
D(2) dopamine receptor (Homo sapiens), sequence (P14416 whole entry, looked up): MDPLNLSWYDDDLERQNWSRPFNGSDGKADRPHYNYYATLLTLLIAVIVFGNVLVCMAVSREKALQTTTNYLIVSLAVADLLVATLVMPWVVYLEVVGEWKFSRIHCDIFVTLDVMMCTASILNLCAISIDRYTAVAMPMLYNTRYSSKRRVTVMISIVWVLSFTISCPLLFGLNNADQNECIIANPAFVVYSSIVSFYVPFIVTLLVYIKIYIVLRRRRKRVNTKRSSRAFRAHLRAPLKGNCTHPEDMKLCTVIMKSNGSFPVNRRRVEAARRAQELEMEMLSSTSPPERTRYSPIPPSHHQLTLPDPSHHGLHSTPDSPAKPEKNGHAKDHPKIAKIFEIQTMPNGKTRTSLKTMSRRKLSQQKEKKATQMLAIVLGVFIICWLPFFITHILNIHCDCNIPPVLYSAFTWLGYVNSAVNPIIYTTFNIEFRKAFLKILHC
Beta-2 adrenergic receptor (Homo sapiens), sequence (P07550 whole entry, looked up): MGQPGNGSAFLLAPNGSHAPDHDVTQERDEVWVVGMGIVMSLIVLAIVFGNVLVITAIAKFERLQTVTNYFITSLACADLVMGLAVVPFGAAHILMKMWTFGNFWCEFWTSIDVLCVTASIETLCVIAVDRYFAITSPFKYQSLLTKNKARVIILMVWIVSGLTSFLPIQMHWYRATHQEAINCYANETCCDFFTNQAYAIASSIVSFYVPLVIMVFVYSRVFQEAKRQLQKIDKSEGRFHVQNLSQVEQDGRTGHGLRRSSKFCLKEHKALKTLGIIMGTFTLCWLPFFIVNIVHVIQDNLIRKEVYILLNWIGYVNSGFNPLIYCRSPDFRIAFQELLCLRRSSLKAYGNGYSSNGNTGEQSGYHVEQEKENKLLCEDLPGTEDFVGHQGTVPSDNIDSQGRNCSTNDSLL
Muscarinic acetylcholine receptor M1 (Homo sapiens), sequence (P11229 whole entry, looked up): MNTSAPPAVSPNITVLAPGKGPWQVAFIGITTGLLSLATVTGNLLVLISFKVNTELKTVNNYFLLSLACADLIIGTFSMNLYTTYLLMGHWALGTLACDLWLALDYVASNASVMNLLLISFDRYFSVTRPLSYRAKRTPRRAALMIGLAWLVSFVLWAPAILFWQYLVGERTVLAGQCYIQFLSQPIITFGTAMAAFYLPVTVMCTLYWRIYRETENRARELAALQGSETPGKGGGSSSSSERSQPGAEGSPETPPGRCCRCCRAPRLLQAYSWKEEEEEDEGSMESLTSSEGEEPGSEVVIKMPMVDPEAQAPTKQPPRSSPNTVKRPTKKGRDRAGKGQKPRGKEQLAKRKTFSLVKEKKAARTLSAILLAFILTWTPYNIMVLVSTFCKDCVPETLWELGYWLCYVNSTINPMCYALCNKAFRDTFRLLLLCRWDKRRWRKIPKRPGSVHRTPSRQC

Row | SMILES | Potency [1] | Potency [2] | Potency [3] | Potency [4] | Potency [5] | Potency [6] | Potency [7] | Potency [8] | Potency [9] | Potency [10] | Potency [11] | Potency [12] | Potency [13] | Potency [14] | Potency [15] | Potency [16] | Potency [17] | Potency [18] | Potency [19] | Potency [20]
1 | ClC/C=C\CCl | inactive | inactive | inactive | inactive | inactive | inactive | inactive | inactive | inactive | inactive | inactive | inactive | inactive | inactive | inactive | inactive | inactive | inactive |  | 
2 | NC(=O)N[C@@H](CCC(=O)O)C(=O)O | inactive | inactive | inactive | inactive | inactive | inactive | inactive | inactive | inactive | inactive | inactive | 8.18 µM (active) | inactive | inactive |  | inactive | inactive |  | inactive | 
3 | CNCCS(=O)(=O)O | inactive | inactive | inactive | inactive | inactive | inactive | inactive | inactive | inactive | inactive | inactive | inactive | inactive |  | inactive | inactive | inactive | inactive | inactive | 
4 | O=C(O[C@@H](C(=O)O)[C@@H](OC(=O)c1ccccc1)C(=O)O)c1ccccc1 | inactive | inactive | inactive | inactive | inactive | inactive | inactive | inactive | inactive | inactive | inactive | inactive | inactive | inactive | inactive | inactive | inactive | inactive | inactive | 
5 | CCCCOCCOCCOCCCC | inactive | inactive | inactive | inactive | inactive | inactive | inactive | inactive | inactive | inactive | inactive | inactive | inactive |  | inactive | inactive | inactive | inactive | inactive | 
6 | O=C(CCNNC(=O)c1ccncc1)NCc1ccccc1 | inactive | inactive | inactive | inactive | inactive | inactive | inactive | inactive | inactive | inactive | inactive | inactive | inactive | inactive | inactive |  | inactive |  | inactive | 
7 | CC(C)(C)c1ccc(CCC=O)cc1 | inactive | inactive | inactive | inactive | inactive | inactive | inactive | inactive | inactive | inactive | inactive | inactive | inactive | inactive | inactive | inactive | inactive | inactive | inactive | 
8 | Nc1nccs1 | inactive | inactive | inactive | inactive | inactive | inactive | inactive | inactive | inactive | inactive | inactive | inactive | inactive | inactive | inactive | inactive |  | inactive | inactive | 
9 | CCCc1ccc(O)cc1 | inactive | inactive | inactive | inactive | inactive | inactive | inactive | inactive | inactive | inactive | inactive | inactive | inactive | inactive | inactive | inactive | inactive | inactive |  | inactive
10 | NCCNCCO | inactive | inactive | inactive | inactive | inactive | inactive | inactive | inactive | inactive | inactive | inactive | inactive | inactive | inactive | inactive | inactive | inactive | inactive |  | inactive
11 | COc1cccc(OC)c1O | inactive | inactive | inactive | inactive | inactive | inactive | inactive | inactive | inactive | inactive | inactive | inactive | inactive | inactive | inactive | inactive | inactive | inactive |  | inactive
12 | CC(C)OC(=O)C(O)(CC(=O)O)CC(=O)O | inactive | inactive | inactive | inactive | inactive | inactive | inactive | inactive | inactive | inactive | inactive | inactive | inactive | inactive | inactive | inactive |  | inactive | inactive | 
13 | Cc1ccccc1S(N)(=O)=O | inactive | inactive | inactive | inactive | inactive | inactive | inactive | inactive | inactive | inactive | inactive | inactive | inactive | inactive | inactive | inactive |  | inactive | inactive | 
14 | Cc1ccccc1C(=O)N1CC/C(=N\OS(=O)(=O)O)c2ccc(Cl)cc21 | inactive | inactive | inactive | inactive | inactive | inactive | inactive | inactive | inactive | inactive | inactive | inactive | inactive |  | inactive | inactive | inactive | inactive |  | inactive
15 | C=CCCC=C | inactive | 70.5 µM (active) | inactive | inactive | inactive | inactive | inactive | inactive | inactive | inactive | inactive | inactive | inactive | inactive | inactive | inactive | inactive |  |  | 
